From PubChem BioAssay (Tox21)
Values joined by “and” are separate entries in the source; they are usually repeats but may differ in a detail not shown here. Identical values can stand only once. Results filed as inconclusive are left out. Active and inactive are the calls of the source. Unless noted, calls come from the whole dose curve; as a rule, active = well fitted curve in the direction sought with a large enough effect in the repeat runs; inconclusive = weak or mixed curves; inactive = no such curve, though single readings can be large; an effect the other way counts as inactive or inconclusive.

Experiments:
[1] = Caspase-3/7 induction in HepG2 cells by small molecules, qHTS assay (AID 1346978); note: nearly all actives have a fitted effect of over 15% in size; note: potency is the fitted concentration of half-maximal effect
In short: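 Wild-type HepG2 cells (2,000/well) were settled 5 h at 37 C, 5% CO2, then exposed to compounds in DMSO for 17 h. Caspase-3/7 activity was read by luminescence 30 min after adding Caspase-Glo 3/7 reagent at room temperature.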

[2] = Caspase-3/7 induction in CHO-K1 cells by small molecules, qHTS cell viability counter screen (AID 1346979); note: nearly all actives have a fitted effect of over 35% in size; note: potency is the fitted concentration of half-maximal effect
In short: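 Wild-type CHO-K1 cells were seeded at 1,500 per well, rested 5hr at 37 C, then exposed to compounds in DMSO. After 16hr, CellTiter-Fluor reagent was added and fluorescence read 1hr later as the viability measure.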

[3] = Caspase-3/7 induction in CHO-K1 cells by small molecules, qHTS assay (AID 1346980); note: nearly all actives have a fitted effect of over 15% in size; note: potency is the fitted concentration of half-maximal effect
In short: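 Wild-type cells were seeded at 1,500 per well and settled 5 hr at 37 C, 5% CO2, then exposed to DMSO-dissolved compounds for 17 hr. Caspase-Glo 3/7 reagent was added, and luminescence was read after 30min at room temperature.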

[4] = Caspase-3/7 induction in HepG2 cells by small molecules, qHTS cell viability counter screen (AID 1346981); note: nearly all actives have a fitted effect of over 30% in size; note: potency is the fitted concentration of half-maximal effect; for activity change, negative = cytotoxicity: series mostly up to about 92 µM
In short: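 CellTiter-Fluor fluorescence measured viability in the same wells used for Caspase-Glo 3/7. HepG2 (wild type) at 2,000 cells/well were pre-incubated 5 hr, dosed, and given reagent at 16 hr, with 1 hr further at 37C.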

[5] = target: Nuclear receptor subfamily 1 group I member 2 (Homo sapiens) (UniProt O75469); assay: Human pregnane X receptor (PXR) small molecule agonists, qHTS assay (AID 1346982); note: nearly all actives have a fitted effect of over 35% in size; note: potency is the fitted concentration of half-maximal effect
Chain of Nuclear receptor subfamily 1 group I member 2 (Homo sapiens) (O75469 whole entry, looked up): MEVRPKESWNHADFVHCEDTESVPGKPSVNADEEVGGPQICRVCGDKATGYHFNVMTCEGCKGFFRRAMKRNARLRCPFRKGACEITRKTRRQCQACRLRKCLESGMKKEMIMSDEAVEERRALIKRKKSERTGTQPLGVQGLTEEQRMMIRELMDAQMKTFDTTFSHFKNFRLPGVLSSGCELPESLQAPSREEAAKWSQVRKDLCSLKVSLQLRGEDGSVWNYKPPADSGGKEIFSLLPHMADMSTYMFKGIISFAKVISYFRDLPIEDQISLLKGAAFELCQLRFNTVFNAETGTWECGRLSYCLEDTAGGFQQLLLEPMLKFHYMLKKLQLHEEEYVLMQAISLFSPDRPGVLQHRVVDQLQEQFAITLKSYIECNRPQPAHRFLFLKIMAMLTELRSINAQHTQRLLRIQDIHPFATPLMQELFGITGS
In short: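 Agonist mode: luminescence from ONE-Glo after 24 h compound exposure at 37C in HepG2 cells carrying hPXR-responsive CYP3A4 luciferase, plated in charcoal-stripped serum medium 5 h beforehand.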

[6] = target: Acetylcholinesterase (Homo sapiens) (UniProt P22303); assay: Acetylcholinesterase (AChE) small molecule antagonists: colormetric cell-based qHTS assay (AID 1347395; calls by dose curve; note: nearly all actives have a fitted effect of over 30% in size)
Chain of Acetylcholinesterase (Homo sapiens) (P22303 whole entry, looked up): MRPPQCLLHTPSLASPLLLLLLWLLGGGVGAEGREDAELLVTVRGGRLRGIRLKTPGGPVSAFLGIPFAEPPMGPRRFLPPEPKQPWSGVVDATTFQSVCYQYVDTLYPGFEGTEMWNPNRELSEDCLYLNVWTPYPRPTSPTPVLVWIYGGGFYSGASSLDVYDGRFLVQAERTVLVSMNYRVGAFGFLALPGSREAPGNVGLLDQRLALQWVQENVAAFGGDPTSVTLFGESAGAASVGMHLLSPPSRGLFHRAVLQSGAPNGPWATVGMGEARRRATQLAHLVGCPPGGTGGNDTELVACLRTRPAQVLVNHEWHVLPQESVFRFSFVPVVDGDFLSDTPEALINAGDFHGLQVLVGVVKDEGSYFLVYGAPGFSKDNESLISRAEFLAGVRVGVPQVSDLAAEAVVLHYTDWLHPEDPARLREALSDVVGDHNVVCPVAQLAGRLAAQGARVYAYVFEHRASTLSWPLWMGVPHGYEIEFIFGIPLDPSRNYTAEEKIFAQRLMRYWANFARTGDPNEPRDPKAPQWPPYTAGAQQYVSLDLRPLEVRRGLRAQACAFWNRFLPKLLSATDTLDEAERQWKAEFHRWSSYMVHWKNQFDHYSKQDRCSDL
In short: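 SH-SY5Y cells, plated overnight at 37 C, were exposed to compounds for 30 min at 37 C and 5% CO2. Acetylthiocholine plus DTNB was then added, and thiocholine from endogenous AChE was quantified colorimetrically after 90 min at 37 C.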

[7] = target: Acetylcholinesterase (Homo sapiens) (UniProt P22303); assay: Acetylcholinesterase (AChE) small molecule antagonists: enzyme-based qHTS assay (AID 1347397; calls by dose curve; note: nearly all actives have a fitted effect of over 55% in size); settings: Potency: AChE enzyme activity inhibition
In short: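 Tox21 library chemicals are tested in qHTS format against recombinant human AChE. The enzyme, dispensed at 50 mU/mL, sits with compound for 30 min at room temperature. A DTNB–acetylthiocholine cocktail follows, and colour is read after 10 min.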
% is set by controls: 0 for no effect and ±100 for the full control effect.

N#Cc1c(-c2ccc(Cl)cc2)[nH]c(C(F)(F)F)c1Br
active: Potency [2] 1.54 µM | Potency [4] 27.3 µM | Potency [5] 2.17 µM
inactive: Potency [1] | Potency [3] | Potency [6] | Potency [7]

COc1ccc([N+](=O)[O-])cc1O
inactive: Potency [1] | Potency [2] | Potency [3] | Potency [4] | Potency [5] | Potency [6] | Potency [7]

Cc1cc(C)cc(OP(=O)(Oc2cc(C)cc(C)c2)Oc2cc(C)cc(C)c2)c1
active: Potency [5] 8.77 µM
inactive: Potency [1] | Potency [2] | Potency [3] | Potency [4] | Potency [6] | Potency [7]

COc1ccc(N)cc1N
active: Potency [2] 22.4 µM and 29.4 µM | Potency [4] 56.2 µM | Potency [5] 11.2 µM and 33 µM
inactive: Potency [1] | Potency [3] | Potency [6] | Potency [7]

Oc1ccc2ccc3cccc4ccc1c2c34
active: Potency [5] 27.3 µM
inactive: Potency [1] | Potency [2] | Potency [3] | Potency [4] | Potency [6] | Potency [7]

CC(=O)c1ccc(-c2ccccc2)cc1
inactive: Potency [1] | Potency [2] | Potency [3] | Potency [4] | Potency [6] | Potency [7]
active: Potency [5] 48.6 µM

CCC(C)c1cc(C(C)(C)C)cc(-n2nc3ccccc3n2)c1O (stereo unspecified)
inactive: Potency [1] | Potency [2] | Potency [3] | Potency [4] | Potency [5] | Potency [6] | Potency [7]

Brc1c(Br)c(Br)c(Oc2c(Br)c(Br)c(Br)c(Br)c2Br)c(Br)c1Br
inactive: caspase activation [1] -0.566% [at 19 µM] | activity change, negative = cytotoxicity [2] -1.81% [at 19 µM] | caspase-3/7 activation [3] 3.41% [at 19 µM] | activity change, negative = cytotoxicity [4] 0.358% [at 19 µM] | activation [5] -0.0764% [at 19 µM] | activity, negative = inhibition [6] 0.803% [at 23.6 µM] | activity change, negative = inhibition [7] -1.63% [at 23.6 µM]

O=C1C=CC(=O)c2ccccc21
active: Potency [2] 5.45 µM | Potency [4] 61.1 µM
inactive: Potency [1] | Potency [3] | Potency [5] | Potency [6] | Potency [7]

ClCc1ccc(Cl)cc1Cl
inactive: Potency [1] | Potency [2] | Potency [3] | Potency [4] | Potency [5] | Potency [6] | Potency [7]

O=c1[nH]c2ccccc2n1C1CCN(CCCC(c2ccc(F)cc2)c2ccc(F)cc2)CC1
inactive: Potency [5] | Potency [6] | Potency [7]
active: Potency [1] 61.1 µM | Potency [2] 30.6 µM and 26.6 µM | Potency [3] 30.6 µM | Potency [4] 54.5 µM

CCCCOCN(C(=O)CCl)c1c(CC)cccc1CC
inactive: Potency [1] | Potency [3] | Potency [4] | Potency [6] | Potency [7]
active: Potency [2] 61.1 µM | Potency [5] 2.73 µM

CCCCCCCCCCCCBr
inactive: Potency [1] | Potency [2] | Potency [3] | Potency [4] | Potency [5] | Potency [6] | Potency [7]
